“And” between values parts separate entries of the source, which are not always exact repeats. Equal entries are not always repeated. Inconclusive results are not listed. A call without a number means that no potency is given here. Some structures have more than one record in an assay (separate samples or runs), and their calls can disagree. The source made the active and inactive calls. Unless noted, calls come from the whole dose curve; as a rule, active = well fitted curve in the direction sought with a large enough effect in the repeat runs; inconclusive = weak or mixed curves; inactive = no such curve, though single readings can be large; an effect the other way counts as inactive or inconclusive.
Legend:
[1] = biological target: Thyrotropin receptor (Homo sapiens) (UniProt P16473); test: qHTS assay to identify small molecule antagonists of the thyroid stimulating hormone receptor (TSHR) signaling pathway (AID 1259385; calls by dose curve; note: nearly all actives have a fitted effect of over 20% in size)
Outline: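 Antagonist mode: compound-treated TSHR-expressing HEK293 cells were stimulated with 1.5 ng/mL TSH (final) in presence of Ro20-1724 for 30 min at RT. HTRF cAMP detection after 1 h; each compound tested at 15 concentrations, triplicate.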

[2] = biological target: Progesterone receptor (Homo sapiens) (UniProt P06401); test: qHTS assay to identify small molecule agonists of the progesterone receptor (PR) signaling pathway (AID 1346784; calls by dose curve; note: nearly all actives have a fitted effect of over 30% in size)
Outline: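 PR-UAS-bla HEK 293T cells (beta-lactamase reporter under UAS) in 2% charcoal-stripped FBS, dosed with 23 nL compound after 6 hr, incubated 16hr at 37C. LiveBLAzer B/G FRET substrate added, fluorescence read after 2 hours.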

[3] = biological target: Progesterone receptor (Homo sapiens) (UniProt P06401); test: qHTS assay to identify small molecule antagonists of the progesterone receptor (PR) signaling pathway (AID 1346795; active = well fitted inhibition curve with a large enough effect in the signal ratio in the repeat runs, not every such curve was filed as active; the % refers to the signal ratio)
Outline: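 PR-UAS-bla HEK293T cells with beta-lactamase reporter under UAS control, in 2% charcoal-stripped FBS, treated with compounds plus 1 nM promegestone (R5020, final) for 16 hr at 37C. Read-out: FRET beta-lactamase substrate fluorescence after 2 hr at room temperature.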

[4] = qHTS assay to identify small molecule antagonists of the progesterone receptor (PR) signaling pathway - cell viability counter screen (AID 1346798); note: series mostly up to about 92 µM; nearly all actives have a fitted effect of over 50% in size
Outline: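 PR-UAS-bla HEK293T cells, 3,000/well in 2% charcoal-stripped FBS medium, dosed with compounds plus R5020 agonist and incubated 16 h at 37C. Viability then measured in the same wells by CellTiter-Glo luminescence after 30 min at RT.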

[5] = qHTS assay to identify small molecule agonists of the progesterone receptor (PR) signaling pathway - cell viability counter screen (AID 1346799; calls by dose curve; note: nearly all actives have a fitted effect of over 45% in size)
Outline: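 Counter screen in the PR-UAS-bla HEK293T wells (2% charcoal-stripped FBS, 16 h compound exposure at 37 C) after the bla read. CellTiter-Glo added, 30 min at room temperature, luminescence read as cell viability.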

[6] = qHTS assay to identify small molecule antagonists of the TGF-beta/Smad signaling pathway - cell viability counter screen (AID 1346824); note: nearly all actives have a fitted effect of over 50% in size
Outline: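 Cytotoxicity counter-screen run in the same wells as the beta-lactamase Smad reporter read: CellTiter-Glo luminescence after 30 min at room temperature. HEK 293T SBE-bla cells had 5 hr compound exposure at 37 C with TGF-beta1 (0.25 ng/mL stock).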

[7] = qHTS assay to identify small molecule agonists of the TGF-beta/Smad signaling pathway - cell viability counter screen (AID 1346829); note: top concentration of the series differs between compounds; nearly all actives have a fitted effect of over 45% in size
Outline: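 After overnight seating at 37 C and 5% CO2, reporter cells got compounds for 5 hr and FRET substrate for 2 hr; cell viability then came from CellTiter-Glo luminescence.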

[8] = qHTS assay to identify small molecule agonists of the TGF-beta/Smad signaling pathway (AID 1346859; active = well fitted activation curve with a large enough effect in the signal ratio in the repeat runs, not every such curve was filed as active; the % refers to the signal ratio; note: series mostly up to about 77 µM)
Outline: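 SBE-bla HEK293T cells plated overnight, then compound exposure for 5 h at 37 C. Beta-lactamase reporter read with LiveBLAzer B/G FRET substrate after 2 h at room temperature, fluorescence at 405 nm excitation, 460/530 nm emission.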

[9] = biological target: Thyrotropin-releasing hormone receptor (Homo sapiens) (UniProt P34981); test: qHTS assay to identify small molecule antagonists of the thyrotropin-releasing hormone receptor (TRHR) signaling pathway (AID 1346877; active = well fitted inhibition curve with a large enough effect in the repeat runs, not every such curve was filed as active; note: series mostly up to about 51 µM)
Outline: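 TRHR-expressing HEK293 cells were seeded, cultured 18 h at 37 °C, then loaded with calcium dye for 2 h. Compounds were pre-incubated 5 min at room temperature before 1 nM TRH (final) was added, and kinetic fluorescence was recorded for 3 min.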

[10] = biological target: Thyrotropin-releasing hormone receptor (Homo sapiens) (UniProt P34981); test: qHTS assay to identify small molecule agonists of the thyrotropin-releasing hormone receptor (TRHR) signaling pathway (AID 1346891; calls by dose curve; note: series mostly up to about 58 µM)
Outline: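 HEK293 cells expressing TRHR plated 18 h at 37 C/5% CO2, calcium dye-loaded 2 h at 37 C, then compound added (agonist mode); kinetic calcium fluorescence read 3 min at 1 s intervals; 15 concentrations in triplicate.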

[11] = Human pregnane X receptor (PXR) small molecule agonists, qHTS cell viability counter screen (AID 1346977); note: nearly all actives have a fitted effect of over 50% in size
Outline: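 PXR-Luc HepG2 cells (2,000/well, 5% charcoal-stripped FBS) preincubated 5 hr, then exposed to compounds 24 hr at 37 C. Viability read in the same wells by CellTiter-Fluor fluorescence, reagent added at 23 hr, 1 hr incubation.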

[12] = Caspase-3/7 induction in HepG2 cells by small molecules, qHTS assay (AID 1346978); note: nearly all actives have a fitted effect of over 15% in size
Outline: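 Caspase-3/7 induction was measured by Caspase-Glo 3/7 luminescence (30 min, room temperature) after a 17 hr compound exposure of wild-type HepG2 cells seeded at 2,000 per well and pre-incubated 5 hr.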

[13] = Caspase-3/7 induction in CHO-K1 cells by small molecules, qHTS assay (AID 1346980); note: nearly all actives have a fitted effect of over 15% in size
Outline: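 Luminescent Caspase-Glo 3/7 read (30min, room temperature) quantified apoptosis induction. Cells were wild-type CHO-K1, treated with compound for 17hr at 37 C and 5% CO2.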

[14] = Caspase-3/7 induction in HepG2 cells by small molecules, qHTS cell viability counter screen (AID 1346981); note: series mostly up to about 92 µM; nearly all actives have a fitted effect of over 30% in size
Outline: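 Wild-type HepG2 cells (2,000/well) were allowed to settle for 5 hr at 37 C, 5% CO2, then dosed with compounds in DMSO by pin transfer. After 16 hr at 37 C, CellTiter-Fluor was added and fluorescence read 1 hr later.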

[15] = biological target: Nuclear receptor subfamily 1 group I member 2 (Homo sapiens) (UniProt O75469); test: Human pregnane X receptor (PXR) small molecule agonists, qHTS assay (AID 1346982); note: nearly all actives have a fitted effect of over 35% in size; note: potency is the fitted concentration of half-maximal effect
Outline: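 PXR-Luc HepG2 cells (CYP3A4 promoter-driven luciferase) were seeded in medium with 5% charcoal-stripped FBS, left 5 hr at 37 C, then exposed to compounds in DMSO for 24 hr. Luminescence was read after ONE-Glo addition.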

[16] = Caspase-3/7 induction in CHO-K1 cells by small molecules, qHTS cell viability counter screen (AID 1346979); note: nearly all actives have a fitted effect of over 35% in size
Outline: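 Wild-type CHO-K1 cells (1,500/well) treated with compound after 5 h plating; after 16 h at 37C, viability read as CellTiter-Fluor fluorescence following 1 h reagent incubation, in the same wells as the caspase read.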

[17] = biological target: Nuclear receptor subfamily 1 group I member 2 (Rattus norvegicus) (UniProt Q9R1A7); test: Rat pregnane X receptor (rPXR) activation by small molecules, qHTS assay (AID 1346983); settings: rPXR luciferase reporter cells, One-Glo luminescence, 24 h; max activation: stronger effect = higher value; note: nearly all actives have a fitted effect of over 20% in size
Outline: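 Luminescent readout (One-Glo luciferase, 30 min room temperature) followed 24 hr compound treatment at 37 C of rPXR cells plated 2,000 per well and preincubated 5hr; qHTS format with compounds delivered in DMSO.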

[18] = biological target: Nuclear receptor subfamily 1 group I member 2 (Homo sapiens) (UniProt O75469); test: CYP3A4 induction through human pregnane X receptor (PXR) by small molecules, qHTS assay (AID 1346984); note: nearly all actives have a fitted effect of over 40% in size
Outline: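 DPX-2 cells (HepG2 co-transfected with PXR and CYP3A4 promoter-luciferase) treated with compounds 24 h at 37C; luciferin-IPA CYP3A4 substrate 3uM final added for 3 h, then One-Glo; luminescence read. qHTS format.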

[19] = biological target: Nuclear receptor subfamily 1 group I member 2 (Homo sapiens) (UniProt O75469); test: Human pregnane X receptor (PXR) activation by small molecules, qHTS assay (AID 1346985); note: nearly all actives have a fitted effect of over 40% in size
Outline: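 DPX-2 cells (HepG2 co-transfected with a PXR response element and a CYP3A4-promoter luciferase construct) were seeded at 2,000 per well, rested 5 hr at 37C, then exposed to DMSO-dissolved compounds for 24 hr. Activation was read as luciferase luminescence.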

[20] = qHTS assay to identify small molecule agonists of the estrogen receptor alpha (ER-alpha) signaling pathway in the presence of an antagonist - cell viability counter screen (AID 1259386);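 note: series mostly up to about 92 µM; cells exposed to compounds for 22 h at 37 °C before the viability read; nearly all actives have a fitted effect of over 30% in size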
Outline: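 VM7Luc4E2 cells (endogenous full-length ER-alpha, 4×ERE-luciferase) were held 5 days in phenol red-free medium with 10% charcoal-stripped FBS, plated, then given 10.0nM ICI-182,780 and compounds at 15 concentrations for 22hr at 37C; viability read by CellTiter-Fluor fluorescence.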

Thyrotropin receptor (Homo sapiens), sequence (P16473 whole entry, looked up): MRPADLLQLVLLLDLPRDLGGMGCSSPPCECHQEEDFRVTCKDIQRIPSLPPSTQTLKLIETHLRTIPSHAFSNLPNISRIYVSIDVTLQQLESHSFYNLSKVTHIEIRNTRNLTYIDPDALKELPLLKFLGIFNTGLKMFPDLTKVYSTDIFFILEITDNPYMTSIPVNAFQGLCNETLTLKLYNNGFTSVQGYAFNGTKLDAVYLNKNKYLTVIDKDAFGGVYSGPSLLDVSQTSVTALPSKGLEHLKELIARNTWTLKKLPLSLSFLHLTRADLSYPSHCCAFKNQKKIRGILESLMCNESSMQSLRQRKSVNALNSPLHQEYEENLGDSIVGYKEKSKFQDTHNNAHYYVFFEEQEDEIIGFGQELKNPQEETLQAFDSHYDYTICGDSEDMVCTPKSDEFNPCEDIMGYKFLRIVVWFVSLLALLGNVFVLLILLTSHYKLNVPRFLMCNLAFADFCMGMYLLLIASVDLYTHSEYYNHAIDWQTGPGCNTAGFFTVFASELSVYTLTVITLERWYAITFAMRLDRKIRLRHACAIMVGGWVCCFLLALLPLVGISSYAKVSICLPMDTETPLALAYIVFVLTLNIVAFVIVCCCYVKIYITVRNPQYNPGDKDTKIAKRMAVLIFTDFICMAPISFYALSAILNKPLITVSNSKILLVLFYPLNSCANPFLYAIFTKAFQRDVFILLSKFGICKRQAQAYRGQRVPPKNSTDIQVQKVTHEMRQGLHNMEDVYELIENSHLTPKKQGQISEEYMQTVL
Nuclear receptor subfamily 1 group I member 2 (Homo sapiens), sequence (O75469 whole entry, looked up): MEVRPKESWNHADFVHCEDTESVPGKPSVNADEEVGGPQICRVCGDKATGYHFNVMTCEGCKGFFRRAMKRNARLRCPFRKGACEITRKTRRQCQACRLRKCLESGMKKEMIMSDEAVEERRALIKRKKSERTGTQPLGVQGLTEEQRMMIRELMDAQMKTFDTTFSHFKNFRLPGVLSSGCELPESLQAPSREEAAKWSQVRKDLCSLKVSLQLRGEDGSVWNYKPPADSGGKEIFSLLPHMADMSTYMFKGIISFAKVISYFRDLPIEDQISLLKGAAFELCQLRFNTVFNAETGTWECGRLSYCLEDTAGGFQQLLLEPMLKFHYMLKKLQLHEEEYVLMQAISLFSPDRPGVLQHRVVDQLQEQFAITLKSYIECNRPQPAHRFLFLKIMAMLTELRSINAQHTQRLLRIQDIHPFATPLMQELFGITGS
Progesterone receptor (Homo sapiens), sequence (P06401 whole entry, looked up): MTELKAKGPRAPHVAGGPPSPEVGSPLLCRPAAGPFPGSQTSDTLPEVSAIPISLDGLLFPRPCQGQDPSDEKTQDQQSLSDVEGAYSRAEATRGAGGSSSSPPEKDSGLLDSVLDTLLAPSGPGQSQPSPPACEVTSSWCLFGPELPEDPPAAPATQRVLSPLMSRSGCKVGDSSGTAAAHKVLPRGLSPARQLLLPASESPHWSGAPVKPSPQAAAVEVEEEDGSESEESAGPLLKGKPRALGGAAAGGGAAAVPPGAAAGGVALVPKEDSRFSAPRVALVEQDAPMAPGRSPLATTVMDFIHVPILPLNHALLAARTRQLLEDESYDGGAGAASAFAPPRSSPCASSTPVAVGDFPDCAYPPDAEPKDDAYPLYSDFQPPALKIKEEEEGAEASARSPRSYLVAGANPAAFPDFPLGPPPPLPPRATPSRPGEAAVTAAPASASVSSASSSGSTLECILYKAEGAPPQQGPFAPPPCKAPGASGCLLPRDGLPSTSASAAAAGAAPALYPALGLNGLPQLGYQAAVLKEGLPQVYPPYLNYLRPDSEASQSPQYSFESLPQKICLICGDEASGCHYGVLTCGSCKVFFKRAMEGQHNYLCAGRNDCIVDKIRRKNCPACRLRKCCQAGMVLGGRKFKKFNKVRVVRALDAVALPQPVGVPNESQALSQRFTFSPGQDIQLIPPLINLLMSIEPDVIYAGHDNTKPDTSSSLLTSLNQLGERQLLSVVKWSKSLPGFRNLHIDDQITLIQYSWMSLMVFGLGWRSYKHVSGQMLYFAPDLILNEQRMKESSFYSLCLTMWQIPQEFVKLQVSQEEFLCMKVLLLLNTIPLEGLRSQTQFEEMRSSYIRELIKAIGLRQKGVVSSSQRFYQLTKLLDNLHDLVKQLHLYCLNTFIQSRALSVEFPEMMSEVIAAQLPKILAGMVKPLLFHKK
Thyrotropin-releasing hormone receptor (Homo sapiens), sequence (P34981 whole entry, looked up): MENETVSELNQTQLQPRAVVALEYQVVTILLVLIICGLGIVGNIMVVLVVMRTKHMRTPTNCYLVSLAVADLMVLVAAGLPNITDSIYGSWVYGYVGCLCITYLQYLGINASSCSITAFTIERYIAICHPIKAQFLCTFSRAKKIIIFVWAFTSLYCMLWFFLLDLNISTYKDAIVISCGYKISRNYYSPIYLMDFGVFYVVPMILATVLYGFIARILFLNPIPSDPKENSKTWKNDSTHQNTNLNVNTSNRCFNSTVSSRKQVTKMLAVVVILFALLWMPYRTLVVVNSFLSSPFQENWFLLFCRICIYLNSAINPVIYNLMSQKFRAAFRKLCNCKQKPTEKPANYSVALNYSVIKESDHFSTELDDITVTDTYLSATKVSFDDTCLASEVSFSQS
Nuclear receptor subfamily 1 group I member 2 (Rattus norvegicus), sequence (Q9R1A7 whole entry, looked up): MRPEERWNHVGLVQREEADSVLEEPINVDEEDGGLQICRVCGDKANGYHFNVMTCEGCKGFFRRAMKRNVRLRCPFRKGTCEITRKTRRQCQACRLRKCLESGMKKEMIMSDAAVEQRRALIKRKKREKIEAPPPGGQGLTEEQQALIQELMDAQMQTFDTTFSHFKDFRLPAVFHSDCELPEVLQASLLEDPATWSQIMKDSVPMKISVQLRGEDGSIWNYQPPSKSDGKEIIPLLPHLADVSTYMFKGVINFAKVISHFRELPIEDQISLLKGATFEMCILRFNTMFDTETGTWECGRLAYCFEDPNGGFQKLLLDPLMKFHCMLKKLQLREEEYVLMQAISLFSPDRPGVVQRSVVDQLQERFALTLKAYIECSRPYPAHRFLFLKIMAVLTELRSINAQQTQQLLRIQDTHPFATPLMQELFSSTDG

In the case of `COc1nc(NC(C)C)nc(NC(C)C)n1`, the outcome [1] is reported as “inactive”, the Potency [2] is reported as “inactive” and the Potency [3] is reported as “inactive”. For the same compound, the Potency [4] was “inactive”, the outcome [5] was “inactive” and the Potency [6] was “inactive”. The Potency [7] was “inactive”, the outcome [8] was “inactive” and the outcome [9] was “inactive”. For the same compound, the outcome [10] was “inactive”, the Potency [11] was “inactive” and the outcome [12] was “inactive”. For the same compound, the outcome [13] was “inactive”, the Potency [14] was “inactive” and the Potency [15] was 30.7 µM (active) and 54.5 µM (active).

In the case of `O=P1(NCCCl)OCCCN1CCCl` (configuration not stated), the outcome [1] is reported as “inactive”, the Potency [2] is reported as “inactive” and the Potency [3] is reported as “inactive”. The Potency [4] was “inactive”, the outcome [5] was “inactive” and the Potency [6] was “inactive”. For the same compound, the Potency [7] was “inactive”, the outcome [8] was “inactive” and the outcome [9] was “inactive”. For the same compound, the outcome [10] was “inactive”, the Potency [11] was “inactive” and the outcome [12] was “inactive”. For the same compound, the Potency [16] was “inactive”, the outcome [13] was “inactive” and the Potency [14] was “inactive”.

For `COP(=S)(OC)SCN1C(=O)c2ccccc2C1=O`, the outcome [1] was “inactive”, the Potency [2] was “inactive” and the Potency [3] was “inactive”. For the same compound, the Potency [4] was “inactive”, the outcome [5] was “inactive” and the Potency [6] was “inactive”. The Potency [7] was “inactive”, the outcome [8] was “inactive” and the outcome [9] was “inactive”. For the same compound, the outcome [10] was “inactive”, the Potency [11] was “inactive” and the outcome [12] was “inactive”. For the same compound, the outcome [13] was “inactive”, the Potency [14] was “inactive” and the Potency [15] was “inactive”. The max activation [17] was -1.79% (inactive), the Potency [18] was “inactive” and the Potency [19] was “inactive”.

In the case of `C/C=C/c1ccc2c(c1)OCO2`, the outcome [1] is reported as “inactive”, the Potency [20] is reported as “inactive” and the Potency [2] is reported as “inactive”. For the same compound, the Potency [3] was “inactive”, the Potency [4] was “inactive” and the outcome [5] was “inactive”. For the same compound, the Potency [6] was “inactive”, the Potency [7] was “inactive” and the outcome [8] was “inactive”. The Potency [11] was “inactive”, the outcome [12] was “inactive” and the outcome [13] was “inactive”. For the same compound, the Potency [14] was “inactive” and the Potency [15] was “inactive”.

In the case of `CCOc1ccc(N)cc1`, the outcome [1] is reported as “inactive”, the Potency [2] is reported as “inactive” and the Potency [3] is reported as “inactive”. For the same compound, the Potency [4] was “inactive”, the outcome [5] was “inactive” and the Potency [6] was “inactive”. For the same compound, the Potency [7] was “inactive”, the outcome [8] was “inactive” and the outcome [9] was “inactive”. The outcome [10] was “inactive”, the Potency [11] was “inactive” and the outcome [12] was “inactive”. The Potency [16] was “inactive”, the outcome [13] was “inactive” and the Potency [14] was “inactive”. The Potency [15] was “inactive”.

With `CC(C)(C)C(=O)CCl` the outcome [1] was “inactive”, the Potency [2] was “inactive” and the Potency [3] was “inactive”. The Potency [4] was “inactive”, the outcome [5] was “inactive” and the Potency [6] was “inactive”. The Potency [7] was “inactive”, the outcome [8] was “inactive” and the outcome [9] was “inactive”. The Potency [11] was “inactive”, the outcome [12] was “inactive” and the Potency [16] was “inactive”. For the same compound, the outcome [13] was “inactive”, the Potency [14] was “inactive” and the Potency [15] was “inactive”.

In the case of `Cc1ccccc1N`, the outcome [1] is reported as “inactive”, the Potency [20] is reported as “inactive” and the Potency [2] is reported as “inactive”. For the same compound, the Potency [3] was “inactive”, the Potency [4] was “inactive” and the outcome [5] was “inactive”. For the same compound, the Potency [6] was “inactive”, the Potency [7] was “inactive” and the outcome [8] was “inactive”. The Potency [11] was “inactive”, the outcome [12] was “inactive” and the outcome [13] was “inactive”. The Potency [14] was “inactive” and the Potency [15] was “inactive and 54.5 µM (active)”.

In the case of `C=CC(=O)OCCCCCC(C)C`, the outcome [1] is reported as “inactive”, the Potency [2] is reported as “inactive” and the Potency [3] is reported as “inactive”. The Potency [4] was “inactive”, the outcome [5] was “inactive” and the Potency [6] was “inactive”. For the same compound, the Potency [7] was “inactive”, the outcome [8] was “inactive” and the outcome [9] was “inactive”. For the same compound, the Potency [11] was “inactive”, the outcome [12] was “inactive” and the outcome [13] was “inactive”. The Potency [14] was “inactive” and the Potency [15] was “inactive”.

For `N#CN=C(N)N`, the outcome [1] was “inactive”, the Potency [2] was “inactive” and the Potency [3] was “inactive”. The Potency [4] was “inactive”, the outcome [5] was “inactive” and the Potency [6] was “inactive”. The Potency [7] was “inactive”, the outcome [8] was “inactive” and the outcome [9] was “inactive”. The outcome [10] was “inactive”, the Potency [11] was “inactive” and the outcome [12] was “inactive”. The Potency [16] was “inactive”, the outcome [13] was “inactive” and the Potency [14] was “inactive”. The Potency [15] was “inactive”.

Reference: PubChem BioAssay (Tox21)
